Our source for the outcome and AC50 values is PubChem BioAssay (EPA / NIEHS).

For orientation: AC50 means the midpoint of the concentration-response curve, whichever way the signal moves.

Holding throughout (conditions): mRNA level, 48 h; actives raise or lower the signal
Read-out in test [1]: ATP-citrate lyase (ACLY), ACLY (gene 47)
The test can be described thus: LTEA_HepaRG_ACLY: Life Technologies and Expression Analysis (LTEA) Assay for ATP-citrate lyase (ACLY) using HepaRG (AID 2283466). Put shortly: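 Differentiated human HepaRG cells in serum-free induction medium exposed 48 h, in duplicate, to eight half-log concentrations from 100 uM top in 0.5% DMSO; ACLY mRNA measured by qRT-PCR, normalized to ACTB, GAPDH, POLR2A, fitted bidirectionally versus DMSO.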

Read-out in test [2]: Peroxisomal acyl-coenzyme A oxidase 1 (ACOX1) gene, ACOX1 (gene 51)
Kind of test: LTEA_HepaRG_ACOX1: Life Technologies and Expression Analysis (LTEA) Assay for Peroxisomal acyl-coenzyme A oxidase 1 (ACOX1) gene using HepaRG (AID 2283467). The method, boiled down: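 Differentiated human HepaRG cells were exposed in duplicate for 48 h in serum-free induction medium to eight half-log concentrations up to 100 uM in 0.5% DMSO. ACOX1 mRNA was then quantified by TaqMan qRT-PCR, normalized to ACTB, GAPDH and POLR2A.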

Read-out in test [3]: Alkaline Phosphatase, Placental (ALPP) gene, ALPP (gene 250)
The test can be described thus: LTEA_HepaRG_ALPP: Life Technologies and Expression Analysis (LTEA) Assay for Alkaline Phosphatase, Placental (ALPP) gene using HepaRG (AID 2283468). Put shortly:
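Expression of ALPP was quantified by qRT-PCR against three housekeeping genes in human HepaRG cultures treated for 48 h with an eight-point concentration series up to 100 uM. Activity in either direction was fitted relative to 0.5% DMSO.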

Read-out in test [4]: Bcl-2 (BAD) gene, BAD (gene 572)
Kind of test: LTEA_HepaRG_BAD: Life Technologies and Expression Analysis (LTEA) Assay for Bcl-2 (BAD) gene using HepaRG (AID 2283469). The method, boiled down: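 Differentiated human HepaRG cells in serum-free induction medium were exposed in duplicate for 48 h to eight concentrations (top 100 uM, half-log steps, 0.5% DMSO). BAD mRNA was quantified by qRT-PCR normalised to ACTB, GAPDH and POLR2A, with bidirectional fitting versus DMSO.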

Read-out in test [5]: Bcl-2 (BAX) gene, BAX (gene 581)
Kind of test: LTEA_HepaRG_BAX: Life Technologies and Expression Analysis (LTEA) Assay for Bcl-2 (BAX) gene using HepaRG (AID 2283470). The method, boiled down: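 HepaRG (human liver), 48 h exposure, duplicate wells. 8-pt curve, half-log from 100 uM, 0.5% DMSO. BAX transcript by TaqMan qRT-PCR; ACTB/GAPDH/POLR2A normalization; gain or loss vs DMSO baseline.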

Read-out in test [6]: adenosine kinase (ADK) gene, ADK (gene 132)
The test can be described thus: LTEA_HepaRG_ADK: Life Technologies and Expression Analysis (LTEA) Assay for adenosine kinase (ADK) gene using HepaRG (AID 2283471). The method, boiled down: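 Differentiated HepaRG cells dosed 48 h in serum-free induction medium, 0.5% DMSO vehicle, eight half-log concentrations from 100 uM, in duplicate. ADK mRNA by TaqMan qRT-PCR normalised to ACTB, GAPDH, POLR2A; bidirectional fit versus DMSO.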

Read-out in test [7]: Alpha-fetoprotein (AFP) gene, AFP (gene 174)
The test can be described thus: LTEA_HepaRG_AFP: Life Technologies and Expression Analysis (LTEA) Assay for Alpha-fetoprotein (AFP) gene using HepaRG (AID 2283472). Put shortly:
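HepaRG, single lot; 48 h post-plating -> serum-free induction medium; cpd 8-pt, 100 uM top, half-log, 0.5% DMSO, duplicate, 48 h. RNA -> qRT-PCR AFP, norm ACTB/GAPDH/POLR2A. Bidirectional fit vs DMSO.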

Read-out in the next test: BCL2L11 (gene 10018)
Kind of test: LTEA_HepaRG_BCL2L11: Life Technologies and Expression Analysis (LTEA) Assay for Bcl-2 (BCL2L11) gene using HepaRG (AID 2283473). The method, boiled down: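 Cells were plated, cultured 48 h, switched to serum-free induction medium, then dosed in duplicate for 48 h at eight half-log concentrations up to 100 uM. Lysates underwent RNA isolation and TaqMan qRT-PCR; gain or loss versus DMSO was fitted.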

Read-out in test [8]: Apolipoprotein A-V (APOA5) gene, APOA5 (gene 116519)
The test can be described thus: LTEA_HepaRG_APOA5: Life Technologies and Expression Analysis (LTEA) Assay for Apolipoprotein A-V (APOA5) gene using HepaRG (AID 2283474). Put shortly:
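Human liver HepaRG cells are treated 48 h with test chemicals (100 uM top, half-log dilutions, 0.5% DMSO). APOA5 mRNA induction or loss is measured by qRT-PCR relative to vehicle.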

Read-out in test [9]: Apoptosis regulator Bcl-2 (Homo sapiens) (UniProt P10415)
The test can be described thus: LTEA_HepaRG_BCL2: Life Technologies and Expression Analysis (LTEA) Assay for Bcl-2 gene using HepaRG (AID 2283475). The method, boiled down:
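HepaRG, plated 48 h then switched to serum-free induction medium; dosed 48 h, 8 conc. (max 100 uM, half-log steps), duplicate, 0.5% DMSO. Lysis in RLT, RNA isolated, TaqMan qRT-PCR for BCL2; ACTB/GAPDH/POLR2A normalisation; bidirectional fit vs DMSO.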

Read-out in test [10]: Bcl-2 (BID) gene, BID (gene 637)
Kind of test: LTEA_HepaRG_BID: Life Technologies and Expression Analysis (LTEA) Assay for Bcl-2 (BID) gene using HepaRG (AID 2283476). The method, boiled down:
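Transcript levels of BID, measured by qRT-PCR and normalized to three housekeeping genes, were fitted bidirectionally against DMSO controls. Cells were HepaRG, dosed 48 h at up to 100 uM.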

Read-out in the next test: Caspase-3 (Homo sapiens) (UniProt P42574)
The test can be described thus: LTEA_HepaRG_CASP3: Life Technologies and Expression Analysis (LTEA) Assay for cysteine-aspartic acid protease (CASP3) using HepaRG (AID 2283477). The method, boiled down: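 In HepaRG liver cells dosed for 48 h at up to 100 uM (eight-point, duplicate), CASP3 expression changes are scored by qRT-PCR. Activity is fitted in both directions with 0.5% DMSO as baseline.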

Read-out in test [11]: Cytochrome P450 (CYP24A1), CYP24A1 (gene 1591)
The test can be described thus: LTEA_HepaRG_CYP24A1: Life Technologies and Expression Analysis (LTEA) Assay for Cytochrome P450 (CYP24A1) using HepaRG (AID 2283478). The method, boiled down:
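Human liver HepaRG cultures receive each chemical for 48 h across an eight-point half-log series topping at 100 uM in 0.5% DMSO. Induction or suppression of CYP24A1 mRNA is scored relative to vehicle after housekeeping-gene normalization.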

Read-out in test [12]: Cytochrome P450 (CYP1A2), CYP1A2 (gene 1544)
Kind of test: LTEA_HepaRG_CYP1A2: Life Technologies and Expression Analysis (LTEA) Assay for Cytochrome P450 (CYP1A2) using HepaRG (AID 2283479). Put shortly:
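Assesses CYP1A2 mRNA in human HepaRG liver cells after 48 h chemical exposure at up to 100 uM. Values come from qRT-PCR with bidirectional curve fitting relative to DMSO.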

Read-out in test [13]: cysteine-aspartic acid protease (CASP8), CASP8 (gene 841)
The test can be described thus: LTEA_HepaRG_CASP8: Life Technologies and Expression Analysis (LTEA) Assay for cysteine-aspartic acid protease (CASP8) using HepaRG (AID 2283480). Put shortly:
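Differentiated human HepaRG cells, plated 48 h then switched to serum-free induction medium, were exposed in duplicate for 48 h to 8 half-log concentrations up to 100 uM in 0.5% DMSO. CASP8 mRNA was quantified by qRT-PCR, normalized to ACTB/GAPDH/POLR2A.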

Read-out in test [14]: Cytochrome P450 (CYP2B6), CYP2B6 (gene 1555)
The test can be described thus: LTEA_HepaRG_CYP2B6: Life Technologies and Expression Analysis (LTEA) Assay for Cytochrome P450 (CYP2B6) using HepaRG (AID 2283481). The method, boiled down: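 Using 48 h treatment of HepaRG cells in serum-free induction medium, concentrations spanned half-log steps from 100 uM in 0.5% DMSO vehicle. CYP2B6 mRNA induction or loss is scored by qRT-PCR against DMSO.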

Read-out in test [15]: Cytochrome P450 2C19 (Homo sapiens) (UniProt P33261)
Kind of test: LTEA_HepaRG_CYP2C19: Life Technologies and Expression Analysis (LTEA) Assay for CYP2C19 using HepaRG (AID 2283482). The method, boiled down: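 Human HepaRG liver cells received test chemicals for 48 h (highest 100 uM, half-log dilutions in 0.5% DMSO). CYP2C19 mRNA induction or loss is read by multiplexed qRT-PCR and fitted in both directions versus vehicle.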

Read-out in the next test: CYP2C8 (gene 1558)
The test can be described thus: LTEA_HepaRG_CYP2C8: Life Technologies and Expression Analysis (LTEA) Assay for CYP2C8 using HepaRG (AID 2283483). Put shortly: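 Differentiated human HepaRG cells were exposed for 48 h in serum-free induction medium to eight half-log concentrations up to 100 uM in 0.5% DMSO, in duplicate. CYP2C8 mRNA was measured by TaqMan qRT-PCR, normalized to ACTB, GAPDH and POLR2A, and fitted bidirectionally against DMSO.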

Read-out in a further test: CYP2E1 (gene 1571)
Kind of test: LTEA_HepaRG_CYP2E1: Life Technologies and Expression Analysis (LTEA) Assay for CYP2E1 using HepaRG (AID 2283485). The method, boiled down:
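Human liver line HepaRG, plated 48 h, then serum-free induction medium + chemical x 48 h; 8-pt CRC from 100 uM, half-log, 0.5% DMSO, n=2. Readout: CYP2E1 mRNA qRT-PCR vs ACTB/GAPDH/POLR2A; bidirectional fit vs DMSO.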

Read-out in another test: CYP2C9 (gene 1559)
Kind of test: LTEA_HepaRG_CYP2C9: Life Technologies and Expression Analysis (LTEA) Assay for CYP2C9 using HepaRG (AID 2283484). Put shortly:
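Differentiated human HepaRG cells were exposed 48 h in serum-free induction medium to eight half-log concentrations up to 100 uM in 0.5% DMSO. CYP2C9 mRNA was measured by qRT-PCR, normalized to ACTB, GAPDH and POLR2A, and fitted bidirectionally against DMSO.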

Calls of active or inactive are those of the source. How the source made its calls: active means hit-call score of the fitted dose curve at least 0.9, where 1 is the maximum; inactive means score below 0.9.

Caspase-3 (Homo sapiens), sequence (P42574 whole entry, looked up): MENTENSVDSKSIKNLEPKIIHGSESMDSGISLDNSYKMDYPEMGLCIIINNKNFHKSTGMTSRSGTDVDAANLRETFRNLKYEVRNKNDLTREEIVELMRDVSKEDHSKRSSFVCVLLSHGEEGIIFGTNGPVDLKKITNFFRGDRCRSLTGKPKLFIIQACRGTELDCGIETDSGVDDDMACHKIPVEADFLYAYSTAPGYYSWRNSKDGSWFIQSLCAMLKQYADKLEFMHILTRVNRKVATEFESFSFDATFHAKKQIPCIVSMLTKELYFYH
Cytochrome P450 2C19 (Homo sapiens), sequence (P33261 whole entry, looked up): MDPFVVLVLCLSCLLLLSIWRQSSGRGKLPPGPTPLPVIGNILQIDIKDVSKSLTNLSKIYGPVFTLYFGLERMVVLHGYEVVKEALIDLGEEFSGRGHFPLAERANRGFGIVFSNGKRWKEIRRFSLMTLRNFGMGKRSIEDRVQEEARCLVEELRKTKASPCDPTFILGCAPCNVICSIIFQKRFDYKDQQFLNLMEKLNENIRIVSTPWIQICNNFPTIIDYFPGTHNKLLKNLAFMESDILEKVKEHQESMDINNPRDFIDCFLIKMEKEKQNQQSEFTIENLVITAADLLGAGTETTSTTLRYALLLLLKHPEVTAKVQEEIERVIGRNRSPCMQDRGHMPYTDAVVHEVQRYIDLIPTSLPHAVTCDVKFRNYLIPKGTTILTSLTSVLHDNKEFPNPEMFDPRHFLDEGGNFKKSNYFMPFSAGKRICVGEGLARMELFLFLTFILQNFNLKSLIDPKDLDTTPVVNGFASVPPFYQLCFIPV
Apoptosis regulator Bcl-2 (Homo sapiens), sequence (P10415 whole entry, looked up): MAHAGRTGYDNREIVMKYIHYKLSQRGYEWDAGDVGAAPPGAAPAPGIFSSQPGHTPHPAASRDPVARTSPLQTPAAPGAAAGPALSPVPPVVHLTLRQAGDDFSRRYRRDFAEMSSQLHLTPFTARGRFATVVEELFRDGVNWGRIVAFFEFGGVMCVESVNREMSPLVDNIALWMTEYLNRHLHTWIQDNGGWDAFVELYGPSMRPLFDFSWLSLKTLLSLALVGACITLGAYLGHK

With `O=C(N[C@H]1CN2CCC1CC2)c1cc2ccoc2cn1`, the molecule was called inactive in test [1], in test [2], in [3], in test [4], in [5] and in test [6]. The molecule was called inactive (in test [7]; with BCL2L11 (gene 10018); in test [8]; in [9]; in test [10]; in the test with Caspase-3 (Homo sapiens)). For the same molecule, the result (in test [11]; in test [13]; in test [15]; with CYP2C8 (gene 1558); in the test with CYP2E1 (gene 1571)) was inactive. Besides, the AC50 in test [12] and in test [14] was 50 µM (active) in each case.
`Nn1cnnc1`: the result in test [1], in test [2], in test [3], in [4], in test [5] and in test [6] was inactive. Also, the result (in test [7]; with BCL2L11 (gene 10018); in test [8]; in test [9]; in [10]; in the test with Caspase-3 (Homo sapiens)) was inactive. Moreover, the outcome (in test [11]; in test [12]; in test [13]; in test [14]; in test [15]; in the test with CYP2C8 (gene 1558)) was inactive. In the test with CYP2E1 (gene 1571), the call was inactive.
On to `CO/C=C(/C(=O)OC)c1ccccc1COc1cccc(C(F)(F)F)n1`, for which the molecule was called inactive (in [1]; in test [4]; in [6]; in test [10]; in the test with Caspase-3 (Homo sapiens); in test [11]). The outcome in [13] was inactive. In addition, the AC50 in test [2] is 5.3 µM (active); in test [3] it was 5.39 µM (active); in test [5], 9.44 µM (active); in test [7], 4.93 µM (active); in the test with BCL2L11 (gene 10018) it was 6.53 µM (active); in test [8], 9.59 µM (active). The AC50 was 9.33 µM (active) in test [9]; 7.53 µM (active) in [12]; 7.13 µM (active) in [14]; 8.79 µM (active) in test [15]; 8.74 µM (active) with CYP2C8 (gene 1558); 3.61 µM (active) with CYP2E1 (gene 1571).
For the molecule `Oc1ccc(Cl)cc1Cl`, the molecule was classed as inactive in test [1], in test [2], in [3], in test [4], in test [5] and in [7]. Also, the molecule was classed as inactive (with BCL2L11 (gene 10018); in test [8]; in [9]; with Caspase-3 (Homo sapiens); in [11]; in test [12]). The molecule was called inactive (in test [13]; in [14]; in test [15]; with CYP2C8 (gene 1558); in the test with CYP2C9 (gene 1559); with CYP2E1 (gene 1571)). For the same molecule, the concentration at half-maximal activity (AC50) in test [10] is 12.2 µM (active).
